FUS yeast rescue: qHTS for Suppressors of FUS Proteinopathy: Primary screen using FUS-linked yeast assay. Potency, µM (doses to about 76.6 µM), usual class: activators. AID 1347120, 2019. actives 0.24% (n = 390,000). S. cerevisiae FUS-expressing, growth rescue, OD600, 24 h;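 also: plate controls were DMSO vehicle for no effect and reference control for full effect; nearly all actives have a fitted effect of over 55% in size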
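Yeast FUS proteinopathy model; galactose-induced FUS (2%), starting OD 0.005. Cpds in dilution series, 24hr, 30C, 99% humidity. Abs 600 nm growth. Pos ctrl CP55940 (top 92uM final); neg ctrl DMSO.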
aSyn rescue: qHTS of alpha-syn Inhibitors | Yeast expressing alpha-synuclein, growth rescue, BacTiter-Glo, 24 h | Potency, µM (series often up to 46.1 µM), without a hit: top-dose growth rescue (activation), actives largely listed as activators | actives 0.14% (n = 370,000); also: % of control where 0% means no effect; nearly all actives have a fitted effect of over 65% in size
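Galactose-induced alpha-syn yeast (OD600=0.02, raffinose-pregrown) + pinned cpd, 24 hr, 30 deg C; growth by BacTiter-Glo luminescence. Growth restoration scores as activation.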
Abeta yeast res: qHTS for compounds that reverse cellular toxicity of Amyloid beta (A-beta) peptide in yeast: Primary Screen; yeast expressing A-beta42, growth rescue, OD600, 48 h; response scale: 0% DMSO, 100% iron-clioquinol control; Potency, µM (titrated, usually from 46.1 µM), actives largely listed as activators; actives 0.063% (n = 410,000); also: nearly all actives have a fitted effect of over 55% in size
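Growth rescue measured by 600 nm absorbance after 48 h yeast culture at 30 C with compound. Values normalized between DMSO and an equimolar ferric chloride plus clioquinol control.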
TDP43 rescue: qHTS of TDP-43 Inhibitors | Potency, µM (top dose mostly 46.1 µM), for the others: at the top dose growth rescue (activation), most hits filed as activators | TDP-43 expressing yeast growth rescue, BacTiter-Glo, 24 h | actives 1.8% (n = 410,000); also: % of control where 0% means no effect; nearly all actives have a fitted effect of over 50% in size
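Growth rescue of TDP-43-toxic yeast measured as ATP luminescence (BacTiter-Glo). Cells grown to mid-log in raffinose, induced in galactose at OD600=0.02, exposed to compound 24 hr at 30 deg C.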
The depositor's hits bear a star; i = inactive; ? = inconclusive; / = no result given; [ ] = another dose, or the depositor's remark. A selection: hits, their analogues and other compounds. The true share with any hit is near 2.1%. Calls follow the shape of the dose curve; as a rule, active = well fitted curve in the direction sought with a large enough effect; inconclusive = small, poorly fitted or top-dose-only effect, or another doubt; inactive = no such curve, though single readings can be large; an effect the other way counts as inactive or inconclusive. Potency is read from the fitted curve at half-maximal effect.

SMILES | FUS yeast rescue | aSyn rescue | Abeta yeast res | TDP43 rescue
Cc1cccc(-c2nc(SCCCOc3ccccc3Cl)n3[nH]c(=O)cc3n2)c1 | i | / | i | 15%
COc1cc(C(O)c2nc(-c3cccc(F)c3)cs2)ccc1F (stereo not drawn) | i | ? | i | 16µM*
COc1cccc(CNC(=O)C(C)n2c(=O)cc(-c3ccccc3)c3c(C)nn(C)c32)c1 (stereo not drawn) | i | / | i | 22µM*
Cc1ccc(Cl)cc1NC(=O)CCCn1c(=O)c2cccn2c2ccccc21 | i | / | i | 0%
CCSc1nnc(NC(=O)c2ccc3ccccc3n2)s1 | i | -11% | i | -1%
Oc1ccccc1C=NNC(=S)NC1CC2C=CC1C2 (stereo not drawn) | i | ? | ? | 13µM*
O=C(Oc1cccc(C(=S)N2CCOCC2)c1)c1ccc([N+](=O)[O-])cc1[N+](=O)[O-] | i | -56% | i | 11µM*
O=C(COC(=O)c1cccs1)Nc1ccccc1[N+](=O)[O-] | i | -12% | ? | 5%
CCC[C@H]1[C@@H](NC(=S)Nc2ccccc2Cl)CC[C@@]23CCCN2C(=O)CCC[C@@H]13 | i | / | / | /
Clc1ccc(-n2ncc3c(NCC4CCCO4)ncnc32)cc1 (stereo not drawn) | i | -9% | i | 11µM*
CCCC/C=C1/C(c2ccccc2)N(Cc2ccc(OC)cc2OC)C2=NC(c3ccccc3)CC(=O)N21 (stereo not drawn) | i | / | / | /
Cc1ccc(-n2c(SCC(=O)c3ccc4c(c3)OCO4)nc3ccccc3c2=O)cc1 | i | / | / | /
CCOC(=O)NC(=O)CSc1nc(C)cc(C)c1C#N | i | 2% | i | 16µM*
CCc1nc2nc(C)cc(Nc3cc(Cl)ccc3C)n2n1 | i | / | i | ?
Cc1cccc(-c2[nH]c(C(C)(C)C)nc2-c2ccc3nccnc3c2)n1 | / | 11% | / | /
O=C(c1ccco1)N1CCN(C(=O)c2ccc(-c3ccccc3Cl)o2)CC1 | i | -3%[1.84 µM] | i | 14µM*
COC(=O)[C@@]12CCCCN1[C@H](c1ccc(-c3ccc(F)cc3)c(OC)c1)[C@@H]1C(=O)N(C)C(=O)[C@@H]12 | i | ? | i | 16µM*
COc1cc(C=O)ccc1OCc1cccc(Br)c1 | / | 14% | i | 20µM*
Cc1ccc2nc(SCC(=O)Nc3cccnc3Cl)[nH]c2c1 | / | 0% | i | -23%
O=C(CCCCCN1CCN(c2ccccc2-c2ccccc2)CC1)NC1CCCc2ccccc21 (stereo not drawn) | / | -19% | / | /
Cc1ccc(CNS(=O)(=O)c2ccc(C)s2)cc1 | i | 4% | i | ?
Cc1nnc2c(N3CCN(c4ccccc4F)CC3)nc3ccc(C(=O)c4ccccc4)cc3n12 | i | / | i | 8%
CNc1cncc(-c2ccc(F)c(F)c2)n1 | i | 23% | i | ?
Cc1ncoc1C(=O)N1CCCC(C(=O)c2ccc(Oc3ccccc3)cc2)C1 (stereo not drawn) | i | -21% | i | -4%
CSc1nc2ccc(NS(=O)(=O)c3c(Cl)cccc3Cl)cc2s1 | / | 24% | i | 10µM*
SMILES | FUS yeast rescue | aSyn rescue | Abeta yeast res | TDP43 rescue
CCCN(CCC)C(=O)CSc1c2c(nc3ccc(Cl)cc13)CCCC2 | i | / | i | 20µM*
Cc1ccc(-c2nc3ccccn3c2Nc2ccccc2)o1 | i | -16% | i | 9%
CC(CCC(C)[n+]1cccc(Br)c1)[n+]1cccc(Br)c1 (stereo not drawn) | / | -10% | / | /
CC(=O)Oc1ccc(C(=O)COC(=O)CNC(=O)COc2ccccc2C)cc1 | / | 5% | / | /
c1ccc2nc3c(nc2c1)[nH]c1ccccc13 | i | 7% | i | 7.1µM*
CCOc1ccc(-c2noc(-c3ccncc3)n2)cc1OCC | i | -1% | i | 0%
CCc1ccccc1N1C(=O)N(Cc2cc(=O)n3ccccc3n2)c2ccccc2S1(=O)=O | 32µM* | / | i | 11µM*
CC(C)N(C(=O)[C@H]1C[C@H](CC(=O)NCC23CC4CC(CC(C4)C2)C3)C(=O)N2CCc3c([nH]c4ccc(Cl)cc34)[C@]12C)C(C)C | i | ? | i | 17%
Cc1nn2c(-c3ccccc3)ccnc2c1Br | i | 4% | i | 20µM*
COc1cccc(/C=C/C(=O)c2cccc([N+](=O)[O-])c2)c1 | i | 18% | i | 10%
Cc1cc(C)nc(Sc2ncnc3c2oc2ccccc23)n1 | i | 13% | i | 22µM*
CCCCCCCCN1C(=O)[C@H](CC(=O)N2CCOCC2)C[C@@]2(C(=O)OC)CC(C)(C)CC=C12 | 13µM* | ? | i | ?
Cc1[nH]n(-c2ccccc2)c(=O)c1/C=N/NC(=O)c1ccccc1F | i | 9% | 10µM* | ?
c1ccc(-n2ncc3c(NCC4CCCO4)ncnc32)cc1 (stereo not drawn) | i | 5% | i | 23%
CC(C)(C)C1CCC(=NNC(=O)c2cc3c(s2)CCCC3)CC1 (stereo not drawn) | / | -16% | i | -2%
Nc1ccc(C2CCCc3nonc32)c2nonc12 (stereo not drawn) | i | 1% | i | 22µM*
COc1cc2c(cc1[N+](=O)[O-])-c1ccc([N+](=O)[O-])cc1C2=NO | i | 3% | i | 10µM*
C=CCN1C(=O)C2(OCCCO2)c2cccc(C)c21 | i | 0% | i | 24%
O=C(/C=C/c1ccccc1)Nc1sc2c(c1C(=O)O)CCC2 | i | 0% | i | -25%
O=C(Cn1c2ncccc2c(=O)n1-c1ccccc1)NCc1ccccc1Cl | i | / | i | 27%
COc1ccc(CCn2nnnc2C2(c3ccc(C)cc3)CC2)cc1 | / | -3% | / | /
Cc1ccc(-n2c(SCC(=O)Nc3ccc(S(=O)(=O)Nc4cc(C)nc(C)n4)cc3)nnc2-c2ccc(C(C)(C)C)cc2)cc1 | 22µM* | / | / | /
CCOC(=O)C(CC)Sc1ccc2nnc(-c3ccc(F)cc3)n2n1 (stereo not drawn) | / | -22% | / | /
NC(Cc1ccc(C(F)(F)F)cc1)c1csc(NC(=O)NCCc2ccccc2)n1 (stereo not drawn) | 22µM* | -37% | i | 0%
CCOc1ccc(-c2nc(C#N)c(NCc3ccc4c(c3)OCO4)o2)cc1 | i | 1% | i | 21%
Cc1ccccc1N(C)S(=O)(=O)c1nnc(NC(=O)c2ccccc2F)s1 | i | 3% | i | 13µM*
CN(/N=C/c1ccc([N+](=O)[O-])o1)c1ccccc1 | i | 6% | i | 14µM*
c1ccc2c(Nc3nc(-c4ccncc4)nc4ccccc34)cccc2c1 | i | 5% | i | 2%
Cc1cc(N2CCOCC2)nc(SCC(=O)OCc2ccccc2)n1 | i | 2% | i | 3%
Cc1ccc(N2C(=O)CC(Sc3ccccc3C(=O)O)C2=O)cc1 (stereo not drawn) | / | 14% | i | ?
